The values that follow come from PubChem BioAssay (Tox21).

Several values for one entry are separate records, joined by “and”; a condition that tells them apart may be missing. Equal values may be shown once. Records with an inconclusive call do not appear. Some compounds were tested as several samples or in several runs, with calls that do not always agree. Activity calls are given as the source filed them. Unless noted, calls follow the shape of the full dose curve.

Test [1] in a line: Nuclear factor erythroid 2-related factor 2/antioxidant responsive element (Nrf2/ARE) small molecule agonists: qHTS cell viability counter screen in human keratinocytes (AID 1919968; active = well fitted curve in the direction sought with a large enough effect in the repeat runs; an effect the other way counts as inactive or inconclusive; also: nearly all actives have a fitted effect of over 55% in size). The gist of the method: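 KeratinoSens cells (HaCaT keratinocytes stably carrying an ARE-luciferase reporter) were seeded at 1,500 cells/well and rested 5 h at 37 C/5% CO2. They were then exposed to compounds in DMSO for 23 h. Viability was read by CellTiter-Fluor fluorescence after 1 h.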

The nature of test [2]: Nuclear factor erythroid 2-related factor 2/antioxidant responsive element (Nrf2/ARE) small molecule agonists: luciferase reporter gene qHTS assay in human keratinocytes (AID 1919969). Also: nearly all actives have a fitted effect of over 35% in size.
In test [3] the target is Gonadotropin-releasing hormone receptor (Homo sapiens) (UniProt P30968). The test can be described thus: Human gonadotropin-releasing hormone receptor (GnRHR) small molecule agonists, calcium flux assay in GnRHR-HEK293 cells (AID 1920063). Also: nearly all actives have a fitted effect of over 35% in size. In outline:
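HEK293 cells stably expressing human GnRHR were plated 18 h at 37 °C, loaded with calcium dye 1 h at 37 °C, then given compound in agonist mode; fluorescence (Ex/Em 480/540) read kinetically for 3 min at 1 s intervals.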

Test [4] deals with KiSS-1 receptor (Homo sapiens) (UniProt Q969F8). The test can be described thus: Human kisspeptin (KISS1R) small molecule agonists, calcium flux assay in KISS1R-HEK293 cells (AID 1920064; active = well fitted curve in the direction sought with a large enough effect in the repeat runs; an effect the other way counts as inactive or inconclusive). The gist of the method:
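HEK293 cells stably expressing human KISS1R were plated 18 h at 37 °C, loaded with calcium dye for 1 h at 37 °C, then given compound by pin tool. Fluorescence (Ex/Em 480/540) was read kinetically for 3 min.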

Test [5] in a line: G protein-coupled receptor (GPCR) small molecule agonists, calcium flux assay: HEK293 wild type cell line counter screen (AID 1920065). The gist of the method:
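Cells were plated and cultured 18 h at 37 C/5% CO2, then loaded with calcium dye for 1 h at 37 C. Compounds in DMSO were pin-transferred in agonist mode, and fluorescence (Ex/Em 480/540) was read kinetically for 3 min at 1 s intervals.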

A short description of test [6]: p53 small molecule agonists, cell-based qHTS assay with human liver microsomes (AID 1963577). The gist of the method:
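p53RE-bla cells, 4,000/well, compound added after 5 h, with human liver microsomes 0.5 mg/mL and NADPH 0.5 mg/mL final; 16 h at 37 C, then LiveBLAzer 2 h RT, fluorescence.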

The nature of test [7]: p53 small molecule agonists, cell-based qHTS assay with rat liver microsomes (AID 1963578). The gist of the method: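 p53RE-bla cells, 4,000/well, pre-incubated 5 h, then given compounds plus rat liver microsomes (0.5 mg/mL final) and NADPH (0.5 mg/mL final). Incubation 16 h at 37 C; beta-lactamase reporter read by LiveBLAzer fluorescence after 2 h at room temperature.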
The nature of test [8]: p53 small molecule agonists, cell-based qHTS assay with human liver microsomes: qHTS cell viability counter screen (AID 1963579). Also: nearly all actives have a fitted effect of over 45% in size. The gist of the method: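 p53RE-bla cells, 4,000/well, dosed 5 hours after plating, with human liver microsomes (0.5 mg/mL final) plus NADPH (0.5 mg/mL final), 16 hours at 37 C. Viability read as CellTiter-Glo luminescence after 30 min at room temperature.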

Test [9] is described as follows: p53 small molecule agonists, cell-based qHTS assay with rat liver microsomes: qHTS cell viability counter screen (AID 1963580). Also: nearly all actives have a fitted effect of over 45% in size. In outline:
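p53RE-bla HCT-116 cells (4,000/well) rested 5 h at 37 C, then given Tox21 compounds in DMSO with rat liver microsomes (0.5 mg/mL final) plus NADPH (0.5 mg/mL final) for 16 h at 37 C. Viability read by CellTiter-Glo luminescence after 30 min at room temperature.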

The nature of test [10]: p53 small molecule agonists, cell-based qHTS assay: qHTS cell viability counter screen (AID 1963581). Also: nearly all actives have a fitted effect of over 45% in size. In outline:
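p53RE-bla HCT-116 cells were exposed to compounds for 16 h at 37 C; after the beta-lactamase FRET read in the same wells, CellTiter-Glo was added and luminescence (intracellular ATP) read after 30 min at room temperature.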

A short description of test [11]: p53 small molecule agonists, cell-based qHTS assay (AID 1963582; active = well fitted activation curve with a large enough effect in the signal ratio in the repeat runs, not every such curve was filed as active; the % refers to the signal ratio). The gist of the method:
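p53RE-bla beta-lactamase reporter cells rested 5 h at 37 C/5% CO2, then received compounds in DMSO by pin transfer and were incubated 16 h at 37 C. LiveBLAzer B/G FRET substrate was loaded for 2 h at room temperature before fluorescence reading.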

Test [12] concerns the target 5-hydroxytryptamine receptor 2A (Homo sapiens) (UniProt P28223). The experiment in a line: 5-hydroxytryptamine receptor 2A (HTR2A) small molecule antagonists, cell-based qHTS assay (AID 1963586). Also: nearly all actives have a fitted effect of over 45% in size. The gist of the method: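 Antagonist-mode intracellular calcium assay: DOI (4 nM) added after 5 min compound pre-incubation at room temperature to dye-loaded HTR2A-CHO cells. Fluorescence followed for 3 min, sampled every second.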

For test [13] the target is unchanged. The experiment in a line: 5-hydroxytryptamine receptor 2A (HTR2A) small molecule agonists, cell-based qHTS assay (AID 1963587). Also: nearly all actives have a fitted effect of over 30% in size. The gist of the method:
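HTR2A-CHO cells, plated 18 h at 37 C/5% CO2, dye-loaded 1 h at 37 C; compounds in DMSO added by pin tool (agonist mode). Intracellular calcium flux read as kinetic fluorescence on FDSS over 2 min at 1 s intervals.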

For test [14], the target named is Muscarinic acetylcholine receptor M1 (Homo sapiens) (UniProt P11229). The test can be described thus: Cholinergic receptor muscarinic 1 (CHRM1) small molecule antagonists, cell-based qHTS assay (AID 1963588). Also: nearly all actives have a fitted effect of over 40% in size. The gist of the method: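 CHRM1-CHO calcium-flux assay, antagonist mode. Cells were seeded 18 h, dye-loaded 1 h at 37 C and given compound for 5 min at RT, then acetylcholine was added at 50nM. FDSS fluorescence was read 3 min; 15 concentrations, three runs.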

Test [15] shares this target. The experiment in a line: Cholinergic receptor muscarinic 1 (CHRM1) small molecule agonists, cell-based qHTS assay (AID 1963589). Also: nearly all actives have a fitted effect of over 35% in size. In outline: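 CHO cells stably expressing human CHRM1, seeded 18 h at 37 C/5% CO2, dye-loaded 1 h at 37 C, then given compound in agonist mode; intracellular calcium fluorescence read kinetically at 1 s intervals. Fifteen concentrations, three independent runs.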

A short description of test [16]: cAMP Responsive Elements (CRE) small molecule agonists, cell-based qHTS assay (AID 1963590). In outline: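 CRE-bla HEK 293T cells in DMEM with 10% dialyzed FBS, NEAA, pyruvate and 25 mM HEPES were plated 18 h at 37 C/5% CO2, then exposed to compounds in DMSO for 3 h before LiveBLAzer B/G FRET substrate addition.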
Test [17] is described as follows: cAMP Responsive Elements (CRE) small molecule antagonists, cell-based qHTS assay (AID 1963591; active = well fitted inhibition curve with a large enough effect in the signal ratio in the repeat runs, not every such curve was filed as active; the % refers to the signal ratio). The gist of the method:
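CRE-bla HEK293T cells were plated 18 h at 37 °C/5% CO2, pinned with compound in DMSO, then stimulated with NKH477 at 0.25 uM final for 3 h. LiveBLAzer B/G FRET substrate was added and plates incubated 2 h at room temperature.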

Test [18] deals with Beta-2 adrenergic receptor (Homo sapiens) (UniProt P07550). The experiment in a line: Adrenergic beta2 receptor (ADRB2) small molecule antagonists, cell-based qHTS assay (AID 1963592). Also: series mostly up to about 92 µM; nearly all actives have a fitted effect of over 50% in size. The gist of the method: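 Cells (CHO, stable ADRB2 overexpression) incubated 18-20hr at 37C; compounds added from DMSO; agonist mix (1nM isoproterenol, 100uM IBMX, 25uM Ro-20-1724) added; 0.5hr RT; d2-cAMP and anti-cAMP-cryptate added; 1hr RT; 665/615 nm read.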

Test [19] addresses D(2) dopamine receptor (Homo sapiens) (UniProt P14416). The experiment in a line: Dopamine D2 receptor (DRD2) small molecule agonists, cell-based qHTS assay (AID 1963594). Also: nearly all actives have a fitted effect of over 35% in size. Also: potency is read from the fitted curve at half-maximal effect. In outline: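 HEK293 cells stably expressing DRD2 were cultured 24 h at 37 C, then given Ro20-1724 (0.1 mM final) and compounds for 10 min at room temperature. NKH477 (200nM) was then added for 30 min. cAMP was read by HTRF.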

Test [20] has the same target. The test can be described thus: Dopamine D2 receptor (DRD2) small molecule antagonists, cell-based qHTS assay (AID 1963595; active = well fitted inhibition curve with a large enough effect in the signal ratio in the repeat runs, with a control signal flat; the % refers to the signal ratio). In outline: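 HEK293 cells stably expressing DRD2, preincubated with 0.1 mM Ro20-1724 and compounds 10 min, were stimulated with 200 nM NKH477 plus 12 nM quinpirole for 30 min at room temperature; cAMP measured by HTRF (665/620 nm).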

Sequence of Beta-2 adrenergic receptor (Homo sapiens) (P07550 whole entry, looked up): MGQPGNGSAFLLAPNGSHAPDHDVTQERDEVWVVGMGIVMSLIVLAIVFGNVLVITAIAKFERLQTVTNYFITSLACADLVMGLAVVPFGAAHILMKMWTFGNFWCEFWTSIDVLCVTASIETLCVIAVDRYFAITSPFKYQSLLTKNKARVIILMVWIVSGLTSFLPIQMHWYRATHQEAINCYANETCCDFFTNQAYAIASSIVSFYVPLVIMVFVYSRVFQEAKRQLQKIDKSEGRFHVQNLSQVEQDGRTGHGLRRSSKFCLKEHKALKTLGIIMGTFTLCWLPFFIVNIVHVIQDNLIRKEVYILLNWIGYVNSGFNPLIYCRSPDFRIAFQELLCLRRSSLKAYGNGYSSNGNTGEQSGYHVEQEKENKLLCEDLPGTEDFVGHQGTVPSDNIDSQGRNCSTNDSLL
Sequence of Gonadotropin-releasing hormone receptor (Homo sapiens) (P30968 whole entry, looked up): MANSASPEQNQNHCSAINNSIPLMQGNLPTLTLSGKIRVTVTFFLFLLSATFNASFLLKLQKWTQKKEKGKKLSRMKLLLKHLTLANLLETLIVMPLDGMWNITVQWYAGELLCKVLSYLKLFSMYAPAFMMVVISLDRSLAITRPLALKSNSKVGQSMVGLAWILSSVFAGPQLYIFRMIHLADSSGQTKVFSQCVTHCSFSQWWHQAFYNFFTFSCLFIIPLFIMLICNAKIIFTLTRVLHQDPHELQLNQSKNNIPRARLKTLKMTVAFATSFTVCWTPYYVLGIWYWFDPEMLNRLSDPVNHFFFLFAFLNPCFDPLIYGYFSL
Sequence of KiSS-1 receptor (Homo sapiens) (Q969F8 whole entry, looked up): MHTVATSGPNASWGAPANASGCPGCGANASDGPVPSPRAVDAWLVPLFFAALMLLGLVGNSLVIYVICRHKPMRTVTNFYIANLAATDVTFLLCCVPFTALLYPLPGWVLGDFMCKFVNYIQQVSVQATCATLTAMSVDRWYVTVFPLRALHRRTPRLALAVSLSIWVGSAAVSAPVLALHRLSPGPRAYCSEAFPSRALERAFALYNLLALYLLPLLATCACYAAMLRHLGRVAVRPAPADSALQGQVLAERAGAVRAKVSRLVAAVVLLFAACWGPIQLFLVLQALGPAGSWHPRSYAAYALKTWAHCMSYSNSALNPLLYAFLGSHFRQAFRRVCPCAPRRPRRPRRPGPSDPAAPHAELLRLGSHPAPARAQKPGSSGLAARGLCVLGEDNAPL
Sequence of D(2) dopamine receptor (Homo sapiens) (P14416 whole entry, looked up): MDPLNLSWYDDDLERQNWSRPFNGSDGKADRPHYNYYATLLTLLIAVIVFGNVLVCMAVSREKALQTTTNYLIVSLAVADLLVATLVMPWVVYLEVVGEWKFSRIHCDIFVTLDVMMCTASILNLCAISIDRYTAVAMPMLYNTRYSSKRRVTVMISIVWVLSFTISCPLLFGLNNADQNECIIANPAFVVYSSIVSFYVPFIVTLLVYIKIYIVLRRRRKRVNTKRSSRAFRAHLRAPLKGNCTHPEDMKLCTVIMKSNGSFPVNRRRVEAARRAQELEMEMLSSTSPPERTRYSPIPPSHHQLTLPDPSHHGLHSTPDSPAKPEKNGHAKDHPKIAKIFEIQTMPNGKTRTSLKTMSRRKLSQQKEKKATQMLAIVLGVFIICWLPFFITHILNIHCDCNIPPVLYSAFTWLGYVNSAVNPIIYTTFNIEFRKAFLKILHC
Sequence of Muscarinic acetylcholine receptor M1 (Homo sapiens) (P11229 whole entry, looked up): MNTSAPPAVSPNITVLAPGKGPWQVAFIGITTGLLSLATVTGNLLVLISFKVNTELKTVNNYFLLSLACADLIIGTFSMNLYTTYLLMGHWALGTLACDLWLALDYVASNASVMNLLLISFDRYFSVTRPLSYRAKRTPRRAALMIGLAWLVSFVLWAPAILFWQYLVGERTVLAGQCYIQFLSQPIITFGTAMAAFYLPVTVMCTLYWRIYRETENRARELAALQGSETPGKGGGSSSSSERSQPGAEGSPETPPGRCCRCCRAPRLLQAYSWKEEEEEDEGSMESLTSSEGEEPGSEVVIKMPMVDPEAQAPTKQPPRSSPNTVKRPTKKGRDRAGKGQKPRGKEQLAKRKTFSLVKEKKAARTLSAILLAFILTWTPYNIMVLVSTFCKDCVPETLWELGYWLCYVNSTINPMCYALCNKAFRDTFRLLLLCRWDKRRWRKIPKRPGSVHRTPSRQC
Sequence of 5-hydroxytryptamine receptor 2A (Homo sapiens) (P28223 whole entry, looked up): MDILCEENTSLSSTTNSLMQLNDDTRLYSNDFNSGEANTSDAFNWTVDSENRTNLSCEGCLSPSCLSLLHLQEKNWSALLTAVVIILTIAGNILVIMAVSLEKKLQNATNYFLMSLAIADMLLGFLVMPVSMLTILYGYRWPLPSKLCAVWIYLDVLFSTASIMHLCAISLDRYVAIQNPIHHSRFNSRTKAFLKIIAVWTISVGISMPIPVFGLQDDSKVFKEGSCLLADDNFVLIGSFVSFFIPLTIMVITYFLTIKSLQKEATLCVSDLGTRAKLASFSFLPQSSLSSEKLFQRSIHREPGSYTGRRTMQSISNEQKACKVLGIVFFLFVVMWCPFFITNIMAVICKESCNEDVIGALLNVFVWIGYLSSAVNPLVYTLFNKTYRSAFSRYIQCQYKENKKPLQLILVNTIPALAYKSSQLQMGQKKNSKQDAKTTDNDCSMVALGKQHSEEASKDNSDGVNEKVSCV

On to `CCCCCCCCCCO`, for which the Potency result in [1], in test [2], in [3], in test [4], in [5] and in test [6] was “inactive” in each case. Moreover, the Potency result in [7], in test [8], in test [9], in [10], in test [11] and in test [12] was “inactive” in each case. Also, the Potency result in test [13], in test [14], in test [15], in test [16], in test [17] and in test [18] was “inactive” each time. Also, the Potency result in test [19] and in [20] was “inactive” in each case.

`CC(=O)c1ccc(O)cc1`: the Potency entry in [1], in test [2], in [3], in [4], in test [5] and in test [6] was “inactive” each time. The Potency entry in test [7], in [8], in [9], in test [10], in test [11] and in test [12] was “inactive” throughout. The Potency entry in test [13], in test [14], in test [15], in [16], in [17] and in test [18] was “inactive” each time. For the same compound, the Potency result in [19] and in test [20] was “inactive” throughout.

Take `CCc1ccc(O)cc1`: the Potency entry in test [1], in test [2], in test [3], in [4], in test [5] and in test [6] was “inactive” each time. For the same compound, the Potency entry in test [7], in [8], in test [9], in test [10], in [11] and in test [12] was “inactive” throughout. The Potency entry in [13], in test [14], in [15], in test [16], in test [17] and in [18] was “inactive” throughout. Besides, the Potency result in [19] and in test [20] was “inactive” in each case.

Consider `Brc1nc2ccccc2s1`, for which the Potency result in [1], in [2], in test [3], in test [4], in [5] and in [6] was “inactive” throughout. The Potency result in test [7], in test [8], in test [9], in test [10], in [11] and in test [12] was “inactive” in each case. Moreover, the Potency entry in test [13], in test [14], in test [15], in test [16], in test [17] and in [18] was “inactive” throughout. For the same compound, the Potency entry in test [19] and in test [20] was “inactive” throughout.

As for `NS(=O)(=O)O`, the Potency result in test [1], in [2], in test [3], in [4], in test [5] and in [6] was “inactive” each time. Also, the Potency result in [7], in test [8], in test [9], in test [10], in test [11] and in test [12] was “inactive” in each case. Further, the Potency entry in test [13], in test [14], in [15], in test [16], in test [17] and in [18] was “inactive” each time. Further, the Potency result in [19] and in test [20] was “inactive” throughout.

Regarding `CCCCCCCC(=O)OC`, the Potency entry in test [1], in [2], in test [3], in [4], in [5] and in test [6] was “inactive” each time. Also, the Potency entry in test [7], in test [8], in [9], in test [10], in test [11] and in test [12] was “inactive” in each case. The Potency result in test [13], in [14], in [15], in test [16], in test [17] and in [18] was “inactive” throughout. Moreover, the Potency entry in test [20] is “inactive”. Further, in [19], the Potency entry was “inactive and 61.1 µM (active)”.

In the case of `C=CC(=O)OCCCCCCCC(C)C`, the Potency entry in [1], in test [2], in test [3], in test [4], in test [5] and in test [6] was “inactive” in each case. The Potency entry in test [7], in test [8], in test [9], in test [10], in [11] and in test [12] was “inactive” throughout. The Potency entry in test [13], in [14], in test [15], in test [16], in test [17] and in [18] was “inactive” throughout. The Potency entry in test [19] and in test [20] was “inactive” each time.
